Source: PubChem
An excerpt weighted towards active compounds, which were near 1% of everything screened.
Plk1 PBD FP – Plk1 polo box domain binding inhibitors, primary screen, biochemical, fluorescence polarization; Plk1 PBD phosphopeptide binding; 97,000 tested, 0.13% active; Serine/threonine-protein kinase PLK1 (Homo sapiens), P53350; inhibition, %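 (tested at about 20 µM)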; in the data active = inhibition above about 34%, passing the limit was not always enough
Target sequence (P53350 whole entry, looked up, the tested form may be a part): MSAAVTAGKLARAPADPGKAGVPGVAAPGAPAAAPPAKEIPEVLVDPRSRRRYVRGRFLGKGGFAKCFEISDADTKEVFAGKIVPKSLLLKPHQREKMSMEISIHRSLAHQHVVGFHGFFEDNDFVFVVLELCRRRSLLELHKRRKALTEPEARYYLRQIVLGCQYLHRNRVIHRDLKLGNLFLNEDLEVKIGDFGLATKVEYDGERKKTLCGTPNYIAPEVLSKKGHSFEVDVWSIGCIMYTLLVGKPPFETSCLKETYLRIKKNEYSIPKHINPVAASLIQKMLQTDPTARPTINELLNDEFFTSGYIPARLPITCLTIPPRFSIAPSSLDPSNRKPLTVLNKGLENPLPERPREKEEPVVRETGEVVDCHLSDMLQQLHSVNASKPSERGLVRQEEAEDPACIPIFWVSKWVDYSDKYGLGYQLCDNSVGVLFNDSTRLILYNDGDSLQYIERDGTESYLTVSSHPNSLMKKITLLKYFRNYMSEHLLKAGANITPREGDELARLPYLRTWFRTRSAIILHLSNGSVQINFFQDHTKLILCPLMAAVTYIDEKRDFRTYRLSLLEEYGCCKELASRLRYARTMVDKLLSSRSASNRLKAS
sEH activator – soluble epoxide hydrolase activators, primary screen, biochemical, human sEH | Bifunctional epoxide hydrolase 2 (Homo sapiens), P34913 | purified human sEH enzymatic activity, activator screen | activation, % at 2 µM | 91,000 tested, 0.04% active | AID 717, 2007; in the data active = activation above about 37%
sEH inh – soluble epoxide hydrolase inhibitors, primary screen, biochemical, human sEH | AID 707, 2007 | 91,000 tested, 0.34% active | inhibition, % at 2 µM | recombinant human sEH enzymatic activity assay | Bifunctional epoxide hydrolase 2 (Homo sapiens), P34913; in the data active = inhibition above about 80%
EphB4 antag – EphB4-ephrin-B2 interaction antagonists, primary screen, biochemical, TNYL-RAW peptide probe, fluorescence polarization; EphB4 LBD / TNYL-RAW-Alexa532 peptide; inhibition, % at 7 µM; 97,000 tested, 0.15% active;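 active = inhibition above the screen-wide mean inhibition plus 3 SD, cut at about 15% in these data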;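 also: 0% = DMSO wells and 100% = excess unlabeled TNYL-RAW peptide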
PLK1 inh – human PLK1 kinase inhibitors, primary screen, biochemical, TR-FRET | Serine/threonine-protein kinase PLK1 (Homo sapiens), P53350 | recombinant PLK1 kinase, TR-FRET peptide phosphorylation | inhibition, % at 10 µM | 97,000 tested, 0.53% active | AID 619, 2007;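 active = inhibition of 50% or more in the single-concentration screen; inactive = inhibition below 50%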;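 also: 0% = DMSO max control and 100% = H-89 dihydrochloride min control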
Active calls of the source: *; [ ] = another dose, or the depositor's remark.

CCOC(=O)c1ccc2ncc(C(=O)OCC)c(NCc3ccco3)c2c1 was read as Plk1 PBD FP -24, sEH activator 4, sEH inh -2, EphB4 antag 0 and PLK1 inh 0.
CCOC(=O)C1CCC2(CC1)C(C#N)=C(N)Oc1n[nH]c(C)c12 (stereo unspecified) was read as Plk1 PBD FP -14, sEH activator 6, sEH inh -3, EphB4 antag 2 and PLK1 inh 70*.
For Cn1c(SCc2ccc(Cl)cc2)nc(C(F)(F)F)cc1=O the results were Plk1 PBD FP 31, sEH activator 0, sEH inh 3, EphB4 antag -5 and PLK1 inh -9.
For CC(Cc1cccs1)NC(=O)Nc1ccc(Cl)c(Cl)c1 (stereo unspecified) the results were Plk1 PBD FP -13, sEH activator -90, sEH inh 90*, EphB4 antag 0 and PLK1 inh 1.
Cc1c(C(=O)O)nn(-c2ccccc2)c(=O)c1C#N was read as Plk1 PBD FP 1, EphB4 antag -4 and PLK1 inh 63*.
COc1ccccc1NS(=O)(=O)c1cccc(C(=O)N/N=C(\C)c2ccc(-n3ccnc3)cc2)c1 was read as Plk1 PBD FP -27, sEH activator -82, sEH inh 82*, EphB4 antag -1 and PLK1 inh -4.
`COC(=O)c1ccccc1NC(=O)C1CCN(C(=O)c2ccc(OC)cc2)CC1` gave Plk1 PBD FP -33, sEH activator -7, sEH inh 4, EphB4 antag 10 and PLK1 inh -11.
`CS(=O)(=O)Nc1ccccc1C(=O)c1ccccc1` gave Plk1 PBD FP 4, sEH activator 8, sEH inh -6, EphB4 antag -5 and PLK1 inh -14.
O=c1[nH]ncc2c3ccccc3n(Cc3ccc(F)cc3)c12 was read as Plk1 PBD FP 1, sEH activator 3, sEH inh -3, EphB4 antag 5 and PLK1 inh 52*.
Screening O=C(COC(=O)C1CC1)NCc1ccccc1Cl returned Plk1 PBD FP 7, sEH activator 7, sEH inh -4, EphB4 antag 4 and PLK1 inh 1.
Cc1ccc(CNS(=O)(=O)N(C)C)cc1 was read as Plk1 PBD FP 13, sEH activator 13, sEH inh -10, EphB4 antag 1 and PLK1 inh -1.
Screening O=C1C(=O)N(CCN2CCCCC2)c2ccccc21 returned Plk1 PBD FP -45, sEH activator -11, sEH inh 16, EphB4 antag 8 and PLK1 inh 53*.
Screening CC1CCCN(S(=O)(=O)c2ccc(NC(=O)c3cccc(-n4cnnn4)c3)cc2)C1 (stereo unspecified) returned Plk1 PBD FP -2, sEH activator -96, sEH inh 96*, EphB4 antag 5 and PLK1 inh -7.
Cc1cc(C)c(S(=O)(=O)NCc2cn3c(C)csc3n2)c(C)c1 was read as Plk1 PBD FP 38, sEH activator 26, sEH inh -25, EphB4 antag -6 and PLK1 inh -13.
COc1ccc(OCCSc2nnc(-c3ccc(OC)cc3)n2N)cc1 was read as Plk1 PBD FP -5, sEH activator 11, sEH inh -11, EphB4 antag -1 and PLK1 inh -13.
For O=C(NC1CC2CCCC(C1)N2C1CC1)NC12CC3CC(CC(C3)C1)C2 (stereo unspecified) the results were Plk1 PBD FP 5, sEH activator -99, sEH inh 99*, EphB4 antag -7 and PLK1 inh -11.
Cc1sc2nc(SCC(=O)NCc3cccs3)[nH]c(=O)c2c1C was read as Plk1 PBD FP 25, sEH activator -5, sEH inh 7, EphB4 antag -3 and PLK1 inh 52*.
Screening COc1ccc(N2CCN(C(=O)C3CCCN(S(=O)(=O)c4cccc5cccnc45)C3)CC2)cc1 (stereo unspecified) returned Plk1 PBD FP 5, sEH activator 1, sEH inh 0, EphB4 antag 3 and PLK1 inh -1.
Screening COCCCNC(=O)c1ccc2c(=O)n(Cc3ccc4c(c3)OCO4)c(=S)[nH]c2c1 returned Plk1 PBD FP 4, sEH activator -56, sEH inh 57, EphB4 antag -4 and PLK1 inh -9.
Screening Cc1cc2nc(CCN(C(=S)NCC(C)C)C3CCCC3)[nH]c2cc1C returned Plk1 PBD FP 1, sEH activator 8, sEH inh -7, EphB4 antag -4 and PLK1 inh -10.
For Cc1ccc(N(CC(=O)NC2CCCCC2)C(=O)c2ccc(C)s2)cc1 the results were Plk1 PBD FP -8, sEH activator -80, sEH inh 81*, EphB4 antag 1 and PLK1 inh 13.
Screening O=C(CCCc1ccccc1)Nc1cccnc1 returned Plk1 PBD FP -15, sEH activator -5, sEH inh 6, EphB4 antag -3 and PLK1 inh 11.
Screening O=C(NCc1ccc(N2CCCC2=O)cc1)NC1CCCCC1 returned Plk1 PBD FP -21, sEH activator -80, sEH inh 80*, EphB4 antag 6 and PLK1 inh -14.
`COc1ccc(NC(=O)N2CCC(c3nc(-c4cccs4)no3)CC2)cc1` gave Plk1 PBD FP -12, sEH activator -90, sEH inh 90*, EphB4 antag -2 and PLK1 inh -9.
Screening Cc1ccc(CNc2ccc(N3CCOCC3)cc2)s1 returned Plk1 PBD FP -2, sEH activator -4, sEH inh 2, EphB4 antag 10 and PLK1 inh -3.
`CC1CCCCN1CCNC(=O)c1cnn2ccccc12` (stereo unspecified) gave Plk1 PBD FP -4, EphB4 antag -2 and PLK1 inh 69*.
For N#C/C(C(=O)Oc1ccccc1)=C1/Nc2ccccc2-c2ccccc21 the results were Plk1 PBD FP 14, sEH activator 2, sEH inh -3, EphB4 antag -5 and PLK1 inh -14.
C=CCc1ccc(OCCOCCOc2ccccc2[N+](=O)[O-])c(OC)c1 was read as Plk1 PBD FP 12, sEH activator 16, sEH inh -17, EphB4 antag -3 and PLK1 inh -12.
For O=C(NC1CCCCCC1)c1ccc(N2CCCC2=O)cc1 the results were Plk1 PBD FP -27, EphB4 antag -4 and PLK1 inh -6.
`COc1ccc(C2CC(c3cccs3)=Nc3ccccc3S2)cc1` (stereo unspecified) gave Plk1 PBD FP -9, sEH activator 8, sEH inh -7, EphB4 antag -3 and PLK1 inh -14.
For O=C(Nc1cccc(C(F)(F)F)c1)N1CCC(c2nc(-c3ccc(F)cc3)no2)CC1 the results were Plk1 PBD FP -1, sEH activator -93, sEH inh 93*, EphB4 antag -2 and PLK1 inh -8.
For CCCn1c(NC(=O)c2ccc(Cl)c(S(=O)(=O)N3CCCC3)c2)nc2ccccc21 the results were Plk1 PBD FP -13, sEH activator 9, sEH inh -8, EphB4 antag 11 and PLK1 inh -11.
For Cc1ccc(-c2cc(C(F)F)n3ncc(C(=O)N4CCN(c5cccc(C)c5C)CC4)c3n2)cc1 the results were Plk1 PBD FP -19, sEH activator -14, sEH inh 15, EphB4 antag -2 and PLK1 inh -6.
